Results as given in PubChem BioAssay (NCI).
This is part of a sample that, as a whole, favours compounds with a hit. Of some 83,000 tested, about 20% had one in any assay.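 Single-dose data. Exposure time 48 hours. Values below 10 considered active.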 A number with no mark means an inactive call. Calls of active or inactive are those of the source.

The molecules below were run on UO-31 renal (assay: NCI-60 one-dose screen, 48 h (100 = growth as untreated, 0 = no growth, -100 = all killed)). Settings: 10 µM unless noted.

`COc1ccc2c(CCCCC(c3ccccc3)c3ccccc3)c3[n+](cc2c1OC)CCc1cc2c(cc1-3)OCO2` was tested, and the growth was -42.1% (active).
In the case of `CCN1CCN(c2cc(C)nc(N(CCCNc3ccnc4cc(Cl)ccc34)Cc3ccc4c(c3)OCO4)n2)CC1`, the growth is reported as -81.9% (active).
In the case of `Nc1c2c(c(O)c3c1=C(CO)C=N3)=NCCS2`, the growth is reported as -86.3% (active).
`Cc1cc(N(CCNc2ccnc3cc(Cl)ccc23)Cc2ccc3c(c2)OCO3)nc(N2CCN(C)CC2)n1` was tested, and the growth was 2.58% (active).
In the case of `C=CC(=O)N(C)[C@H]1C[C@H]2OC(C)(C1OC)n1c3ccccc3c3c4c(c5c6ccccc6n2c5c31)C(=O)NC4` (stereo partly drawn), the growth is reported as -30.5% (active).
With `Oc1ccc(/C=N/Nc2nnc(N/N=C/c3ccc(O)cc3O)c3ccccc23)c(O)c1` the growth was 0% (active).
`CCN1/C(=C/C=C/c2n(-c3ccccc3)c3ccc(-c4nc5ccccc5s4)cc3[n+]2CC)N(c2ccccc2)c2ccc(-c3nc4ccccc4s3)cc21` was tested, and the growth was -7.26% (active).
With `CC(=O)OCCC/C(=C\c1ccc2ccccc2c1)[N+](=O)[O-]` the growth was -99.8% (active).
In the case of `Cc1cc(N(CCNc2ccnc3cc(Cl)ccc23)Cc2ccc3c(c2)OCO3)nc(N2CCCC2)n1`, the growth is reported as -56.2% (active).
With `COC(=O)C1=C(C(=O)OC)C23C=C(C)C1C2=C(C)C1(CC1)[C@@](C)(O)C3=O` (stereo partly drawn) the growth was -28% (active).

In order of rising growth:
1. CCc1ccc(/C=C/c2ccc(O)c3ncccc23)[n+](C)c1  27.1%
2. CCOC(=O)C1=C(C)N=C2Sc3cc(OC(F)(F)F)ccc3N2[C@H]1c1ccccn1  33.1%
3. COc1cc(-c2cc(-c3ccc(Nc4ccnc5cc(Cl)ccc45)cc3)nc(N3CCOCC3)n2)cc(OC)c1OC  37.5%
4. CCOC(=O)Sc1ncnc2nc[nH]c12  41%
5. Cc1cc2c(-c3nc4ccccn4c3Nc3cccc4ccccc34)c(O)c(O)cc2c(O)c1-c1c(C)cc2c(-c3nc4ccccn4c3Nc3cccc4ccccc34)c(O)c(O)cc2c1O  44%
6. O=C1CC(c2ccc(Cl)cc2)c2ncn(-c3cccc(Cl)c3)c2N1 (stereo not drawn)  50.5%
7. CCCCCCCC(=O)SCC/C=C/[C@@H]1CC(=O)NCc2cccc(n2)C2=N[C@@](C)(CS2)C(=O)N[C@@H](C(C)C)C(=O)N1  50.8%
8. [2H]C1([2H])[C@H](C)O[C@H](C)C([2H])([2H])N1c1ccc(NC(=O)c2cccc(-c3ccc(OC(F)(F)F)cc3)c2C)cn1  54.5%
9. N#Cc1cc2[nH]c3ccc(OC(F)(F)F)cc3c2oc1=O  59.1%
10. COc1ccc(OC)c(NC2=C(SCCc3ccccc3)C(=O)c3ccccc3C2=O)c1  61.6%
11. Cc1ccc(NC(=O)NC(=O)CSc2nc3ccccc3nc2C)cc1  64.5%
12. COc1ccc2c(c1OC)C(=O)O[C@@H]2[C@H]1c2c(c(C#CC#Cc3ccc(F)c(F)c3)c3c(c2OC)OCO3)CCN1C  70.5%
13. N#CC1(C#N)C(c2cccs2)NC(c2cccs2)C1(C#N)C#N (stereo not drawn)  71.4%
14. CN(N)c1nc2sc3c(c2c(=O)[nH]1)CCCC3  72.9%
15. C[C@@H](C[C@H](CCO)c1cc(C(F)(F)F)cc(C(F)(F)F)c1)c1ccc2ccccc2c1  79%
16. CC(C)C1CCC(C)C(C2(C#N)C(N)=NC(N)=C2C#N)C1=O (stereo not drawn)  80.2%
17. O=C(Nc1ccc(C(=O)Nc2ccc(C3=NCCCN3)cc2)cc1)Nc1ccc(C2=NCCCN2)cc1  82.6%
18. O=C(Nc1ccc(C2=NCCCN2)cc1)c1ccc(C(=O)Nc2ccc(C3=NCCCN3)cc2)nc1  82.6%
19. NC(=O)c1n[nH]n2c1nc(=O)c1c3c(sc12)CCCC3  84.4%
20. COC(=O)c1[nH]cnc1/N=N/N(C)CCO  84.9%
21. C[N+](C)(CCOC(c1ccccc1)c1ccccc1)CC(=O)OCc1ccccc1  86.9%
22. CCC1(/C=N/NC(N)=S)NC(=O)NC1=O (stereo not drawn)  87.5%
23. CC(=O)C(C(C)=O)C(c1ccccc1)C(C(C)=O)C(C)=O  90.9%
24. COc1cc2c3c(c1)nc(C)n3CCC2  91.1%
25. COc1ccc2c(CCc3ccc(Cl)cc3)c3[n+](cc2c1OC)CCc1cc2c(cc1-3)OCO2  91.4%
26. CCOC(=O)C1=C(C)NC(=O)NC1c1cc(=O)oc2ccc(C)cc12 (stereo not drawn)  93.1%
27. COC(=O)CC[C@@H](C)[C@H]1CC[C@H]2C3CC[C@@H]4C[C@@H]5CC[C@]4(C)[C@@]3(O5)[C@H](Br)[C@@H](Br)[C@]12C (stereo partly drawn)  93.7%
28. CC1CCC(n2cnc3c(Cl)ncnc32)O1 (stereo not drawn)  96.4%
29. CC1(/C=N/NC(N)=S)NC(=O)NC1=O (stereo not drawn)  96.5%

These molecules were tested on TK-10 renal in the same assay as above. Settings: 10 µM unless noted.

With `COc1ccc2c(CCCCC(c3ccccc3)c3ccccc3)c3[n+](cc2c1OC)CCc1cc2c(cc1-3)OCO2` the growth was -51% (active).
With `CCN1CCN(c2cc(C)nc(N(CCCNc3ccnc4cc(Cl)ccc34)Cc3ccc4c(c3)OCO4)n2)CC1` the growth was -58.2% (active).
`Nc1c2c(c(O)c3c1=C(CO)C=N3)=NCCS2` was tested, and the growth was -79.4% (active).
With `Cc1cc(N(CCNc2ccnc3cc(Cl)ccc23)Cc2ccc3c(c2)OCO3)nc(N2CCN(C)CC2)n1` the growth was -24.9% (active).
`C=CC(=O)N(C)[C@H]1C[C@H]2OC(C)(C1OC)n1c3ccccc3c3c4c(c5c6ccccc6n2c5c31)C(=O)NC4` (stereo partly drawn) was tested, and the growth was -2.16% (active).
With `CCN1/C(=C/C=C/c2n(-c3ccccc3)c3ccc(-c4nc5ccccc5s4)cc3[n+]2CC)N(c2ccccc2)c2ccc(-c3nc4ccccc4s3)cc21` the growth was -2.12% (active).
For `CC(=O)OCCC/C(=C\c1ccc2ccccc2c1)[N+](=O)[O-]`, the growth was -64.4% (active).
With `COc1cc(-c2cc(-c3ccc(Nc4ccnc5cc(Cl)ccc45)cc3)nc(N3CCOCC3)n2)cc(OC)c1OC` the growth was -75.9% (active).
In the case of `Cc1cc(N(CCNc2ccnc3cc(Cl)ccc23)Cc2ccc3c(c2)OCO3)nc(N2CCCC2)n1`, the growth is reported as -43.5% (active).
In the case of `COC(=O)C1=C(C(=O)OC)C23C=C(C)C1C2=C(C)C1(CC1)[C@@](C)(O)C3=O` (stereo partly drawn), the growth is reported as -6.99% (active).

In order of rising growth:
1. Oc1ccc(/C=N/Nc2nnc(N/N=C/c3ccc(O)cc3O)c3ccccc23)c(O)c1  10.5%
2. CCCCCCCC(=O)SCC/C=C/[C@@H]1CC(=O)NCc2cccc(n2)C2=N[C@@](C)(CS2)C(=O)N[C@@H](C(C)C)C(=O)N1  12%
3. CCOC(=O)Sc1ncnc2nc[nH]c12  23.2%
4. Cc1cc2c(-c3nc4ccccn4c3Nc3cccc4ccccc34)c(O)c(O)cc2c(O)c1-c1c(C)cc2c(-c3nc4ccccn4c3Nc3cccc4ccccc34)c(O)c(O)cc2c1O  50.9%
5. CCOC(=O)C1=C(C)N=C2Sc3cc(OC(F)(F)F)ccc3N2[C@H]1c1ccccn1  51.1%
6. [2H]C1([2H])[C@H](C)O[C@H](C)C([2H])([2H])N1c1ccc(NC(=O)c2cccc(-c3ccc(OC(F)(F)F)cc3)c2C)cn1  63.6%
7. COc1ccc2c(CCc3ccc(Cl)cc3)c3[n+](cc2c1OC)CCc1cc2c(cc1-3)OCO2  67.9%
8. Cc1ccc(NC(=O)NC(=O)CSc2nc3ccccc3nc2C)cc1  82.3%
9. CCc1ccc(/C=C/c2ccc(O)c3ncccc23)[n+](C)c1  85.5%
10. CC1CCC(n2cnc3c(Cl)ncnc32)O1 (stereo not drawn)  88%
11. C[C@@H](C[C@H](CCO)c1cc(C(F)(F)F)cc(C(F)(F)F)c1)c1ccc2ccccc2c1  95%
12. COc1ccc2c(c1OC)C(=O)O[C@@H]2[C@H]1c2c(c(C#CC#Cc3ccc(F)c(F)c3)c3c(c2OC)OCO3)CCN1C  95.3%
13. O=C1CC(c2ccc(Cl)cc2)c2ncn(-c3cccc(Cl)c3)c2N1 (stereo not drawn)  95.8%
14. C[N+](C)(CCOC(c1ccccc1)c1ccccc1)CC(=O)OCc1ccccc1  96%
15. CC1(/C=N/NC(N)=S)NC(=O)NC1=O (stereo not drawn)  96.5%
16. O=C(Nc1ccc(C(=O)Nc2ccc(C3=NCCCN3)cc2)cc1)Nc1ccc(C2=NCCCN2)cc1  96.7%
17. CCOC(=O)C1=C(C)NC(=O)NC1c1cc(=O)oc2ccc(C)cc12 (stereo not drawn)  97.1%
18. COC(=O)CC[C@@H](C)[C@H]1CC[C@H]2C3CC[C@@H]4C[C@@H]5CC[C@]4(C)[C@@]3(O5)[C@H](Br)[C@@H](Br)[C@]12C (stereo partly drawn)  97.7%
19. CC(=O)C(C(C)=O)C(c1ccccc1)C(C(C)=O)C(C)=O  98.1%
20. COc1cc2c3c(c1)nc(C)n3CCC2  99%
21. CCC1(/C=N/NC(N)=S)NC(=O)NC1=O (stereo not drawn)  102%
22. NC(=O)c1n[nH]n2c1nc(=O)c1c3c(sc12)CCCC3  106%
23. COc1ccc(OC)c(NC2=C(SCCc3ccccc3)C(=O)c3ccccc3C2=O)c1  110%
24. CN(N)c1nc2sc3c(c2c(=O)[nH]1)CCCC3  111%
25. N#CC1(C#N)C(c2cccs2)NC(c2cccs2)C1(C#N)C#N (stereo not drawn)  114%
26. CC(C)C1CCC(C)C(C2(C#N)C(N)=NC(N)=C2C#N)C1=O (stereo not drawn)  115%
27. O=C(Nc1ccc(C2=NCCCN2)cc1)c1ccc(C(=O)Nc2ccc(C3=NCCCN3)cc2)nc1  122%
28. COC(=O)c1[nH]cnc1/N=N/N(C)CCO  129%
29. N#Cc1cc2[nH]c3ccc(OC(F)(F)F)cc3c2oc1=O  132%
